In the library only some 5.2% were active in any assay of this set; here they are far more common.
SMARCA2 act: activators of SMARCA2 function; MG213 cells, MMTV-luciferase reporter, dexamethasone, overnight; activation, % at 9.1 µM; hit rate 1% among 370,000; AID 652017; in the data active means activation above about 7.8%
Vif imaging: inhibitors of HIV Vif | AID 602346 | inhibition, % at 7.49 µM | hit rate 0.35% among 340,000 | HEK293T cells, Vif self-association by quenched fluorescence, imaging, 24 h; in the data active means inhibition above about 50%, passing the limit was not always enough
esBAF inh: inhibitors of esBAF chromatin remodeling in mouse ES cells; hit rate 2% among 350,000; Bmi1-luciferase knock-in reporter, 24 h; 100% = twice the neutral-well signal; reporter increase, % at 12.5 µM; in the data active means activation above about 40%;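 further: a rise in the Bmi1 reporter signal indicates esBAF inhibition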
NadD block: blocks S. aureus nicotinate mononucleotide adenylyltransferase. purified NadD enzyme, colorimetric absorbance read-out. inhibition, % at 20 µM. hit rate 0.78% among 360,000; in the data active means inhibition above about 26%
NR3A LBD binder: modulates the human NR3A ligand-binding domain; Tm shift relative to glycine control, % at 25 µM; hit rate 2.5% among 340,000; NR3A LBD differential scanning fluorimetry, Tm shift; 0% = protein alone, 100% = glycine-bound protein;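 active means melting temperature shift of at least 10% of the positive control shift, at one fixed dose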
SKN-1 block: C. elegans SKN-1 inhibition; inhibition, % at 21.8 µM; C. elegans VP596 Pgst-4::GFP/RFP ratio, acrylamide-induced, 24 h; hit rate 0.49% among 360,000;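 active means interference check ratio from 0.5 to 1.5 plus GFP to RFP signal ratio inhibition reaching or exceeding a fixed threshold, cut at about 30% in these data, passing the limit was not always enough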
Each line names hits and unclear results; the compound was inactive in the other large screens; ! = not active in a repeat.

COc1cc(/C=N/NC(=O)c2nnn(-c3nonc3N)c2C(C)C)ccc1OCc1ccccc1	NR3A LBD binder 35
O=C(COc1cc(Cl)c(Cl)cc1Cl)Nc1ccc([N+](=O)[O-])cc1Cl	NR3A LBD binder 10.3
COc1cc(OC)cc(C(=O)Nc2ccc(CN3CCCCC3)cc2)c1	none
C#CCOCCOCCOCCNc1nc(N2CCN(C(=O)CCCCCCCCCCNC(=O)[C@@H](CCSC)n3cc(CCO)nn3)CC2)nc(N2CCN(C(=O)CCCCCCCCCCNC(=O)[C@H]([C@@H](C)CC)n3cc(CCCCCN)nn3)CC2)n1	NR3A LBD binder 17 (no result: SMARCA2 act, Vif imaging, esBAF inh, NadD block, SKN-1 block)
Cc1cccc(NC(=S)N2N=CCC2c2ccccc2)c1 (stereo not given)	esBAF inh 49
C[C@H](NC(=O)[C@@H]1[C@@H](CO)[C@@H]2Cn3c(cccc3=O)[C@@H]2N1CC1CC1)c1ccccc1	none (no result: SMARCA2 act, Vif imaging, NadD block, NR3A LBD binder, SKN-1 block)
CCCCn1cnc2c(SCc3ccccc3F)nc(N)nc21	esBAF inh 50
CCOC(=O)c1sc(=S)n(-c2ccccc2OC)c1N	NR3A LBD binder 15.6 (no result: esBAF inh)
CC(C)C(=O)Nc1ccc(Nc2ccccc2)cc1	NR3A LBD binder 26
CCCc1cc(=O)[nH]c(SCC(=O)N(C)C2CCCCC2)n1	none
O=C(Nc1ccc(SC(F)F)cc1)c1ccc2c(=O)n3c(nc2c1)CCC3	esBAF inh 87
CCc1sc(C(=O)Nc2cc(Cl)ccc2N2CCCCC2)cc1C	none
O=C(c1cccs1)N1CCc2c([nH]c3ccccc23)C1c1ccc(Cl)cc1 (stereo not given)	SKN-1 block 50
NS(=O)(=O)c1ccc(NC(=O)CSc2nnc(-c3ccc(O)cc3)o2)cc1	NR3A LBD binder 26
COc1cccc(S(=O)(=O)N2CCN(Cc3ccc4c(c3)OCO4)CC2)c1	NR3A LBD binder 14.4
CN(C)CC(=O)N[C@@H]1CC[C@@H](CCNC(=O)C2CCCCC2)O[C@@H]1CO	none (no result: SMARCA2 act, Vif imaging, NadD block, NR3A LBD binder, SKN-1 block)
O=[N+]([O-])c1ncccc1OCc1ccc(Cl)c(Cl)c1	esBAF inh 67
Cc1cccc(NC(=O)CSc2nnc(-c3n[nH]c4ccccc34)o2)c1	none (no result: esBAF inh)
CCCC#Cc1ccc2c(c1)O[C@H](CN(C)Cc1ccccc1)[C@H](C)CN([C@@H](C)CO)S2(=O)=O	none (no result: SMARCA2 act, Vif imaging, NadD block, NR3A LBD binder, SKN-1 block)
COc1ccc(S(=O)(=O)N(C)C[C@@H]2Oc3ccc(NC(=O)NC4CCCCC4)cc3C(=O)N([C@@H](C)CO)C[C@H]2C)cc1	none (no result: SMARCA2 act, Vif imaging, NadD block, NR3A LBD binder, SKN-1 block)
COc1cccc(OC)c1C(=O)Nc1ccc2nc(C)c(C)nc2c1	none
O=C(COc1ccc([N+](=O)[O-])cc1Cl)N1CCc2ccccc21	esBAF inh 66.0
Cc1ccc(C(=O)NCCOc2cccc(C)c2)cc1	none
Oc1ccc(-c2nc(-c3ccc(O)c(O)c3)cs2)cc1	Vif imaging 64, NR3A LBD binder 21
CC(C)NC(=O)N(C)C[C@H]1Oc2cc(C#C[C@@H](C)O)ccc2S(=O)(=O)N([C@@H](C)CO)C[C@@H]1C	none (no result: SMARCA2 act, Vif imaging, NadD block, NR3A LBD binder, SKN-1 block)
Cc1cc(C)cc(NC(=O)COC(=O)COc2ccc(N(C)S(=O)(=O)c3cccs3)cc2)c1	Vif imaging 50.1
COc1cc(-c2nc(-c3ccc(Br)o3)no2)cc(OC)c1OC	none
O=C(C1CCC1)N1C[C@H]2[C@@H](c3ccccc31)[C@@H](CO)N2C(=O)c1ccccc1	none (no result: SMARCA2 act, Vif imaging, NadD block, NR3A LBD binder, SKN-1 block)
COC(=O)c1ccc(NC(=O)c2sc3nc(-c4ccccc4)cn3c2C)cc1	NR3A LBD binder 28
O=c1cc(-c2ccccc2)oc2ccc(Cl)cc12	NR3A LBD binder 14 (no result: esBAF inh)
Cc1noc(C)c1NC(=O)N(C)C[C@@H]1OCCCC[C@H](C)Oc2ccc(N(C)C)cc2C(=O)N([C@@H](C)CO)C[C@@H]1C	none (no result: SMARCA2 act, Vif imaging, NadD block, NR3A LBD binder, SKN-1 block)
O=C(Nc1ccc(-c2ccc(N3CCCCC3)nn2)cc1)c1ccco1	esBAF inh 60
Cc1cccc(N2CCN(C(=O)c3ccnn3C)CC2)c1C	none (no result: esBAF inh)
O=C(Nc1cccc(C(=O)O)c1)/C(=C\c1ccc(F)cc1)NC(=O)c1ccco1	Vif imaging 64.5
CSCC[C@H](N)C(=O)N1CCC(C(=O)N[C@@H](Cc2c[nH]c3ccccc23)C(=O)O)CC1	SKN-1 block 36
Cc1ccc(OCc2cc(C(=O)NCC3COCCO3)no2)cc1C (stereo not given)	none (no result: esBAF inh)
CC(C)C[C@H]1CNC(=S)N1C[C@H]1CCCN1C[C@H](Cc1ccc(O)cc1)N1C[C@H](Cc2ccccc2)N(CC2CCCCCC2)C1=S	none (no result: NR3A LBD binder)
COc1ccccc1NC(=O)Nc1ccc2c(c1)C(=O)N(C)C[C@H](OC)[C@@H](C)CN[C@H](C)CO2	none (no result: SMARCA2 act, Vif imaging, NadD block, NR3A LBD binder, SKN-1 block)
OCc1ccccc1CNCc1ccccc1	none
CCn1cnc2cc(NCc3ccc(Cl)cc3)ccc21	esBAF inh 55.4
COc1cc(C2Nc3cccc4cccc(c34)N2)ccc1O	NadD block 59
O=C(Nc1ccc(NC(=O)c2ccccc2)nc1)c1ccncc1	esBAF inh 43
C(=C\c1ccco1)/c1nc2ccccc2[nH]1	none (no result: esBAF inh)
Cc1cc(Br)cn2c(Cc3ccsc3)c(-c3ccccc3)nc12	SKN-1 block 36.5 (no result: Vif imaging, NR3A LBD binder)
CCNC(=O)C[C@H]1CC[C@@H]2[C@H](COc3ccc(NC(=O)Nc4ccc(F)cc4)cc3C(=O)N2C)O1	none (no result: SMARCA2 act, Vif imaging, NadD block, NR3A LBD binder, SKN-1 block)
C[C@@H]1CN([C@@H](C)CO)C(=O)c2cc(NC(=O)CCN3CCOCC3)ccc2O[C@H]1CN(C)Cc1ccc(C(F)(F)F)cc1	none (no result: SMARCA2 act, Vif imaging, NadD block, NR3A LBD binder, SKN-1 block)
C[C@H](O)C#Cc1ccc2c(c1)O[C@@H](CN(C)CC1CCOCC1)[C@@H](C)CN([C@H](C)CO)S2(=O)=O	none (no result: SMARCA2 act, Vif imaging, NadD block, NR3A LBD binder, SKN-1 block)
COc1ccc(-c2noc(N3CCCC(C(=O)Nc4ccc(C(C)=O)cc4)C3)n2)cc1 (stereo not given)	esBAF inh 48
CN1CCN(C(=S)Nc2ccc(Cl)c(Cl)c2)CC1	NR3A LBD binder 12.6 (no result: esBAF inh)
COCn1c(COc2ccc3ccccc3c2)nc2ccccc21	esBAF inh 79
Cc1ccc(S(=O)(=O)Nc2ccc3c(c2)C(=O)N([C@@H](C)CO)C[C@H](C)[C@H](CN(C)C)OCCCC[C@H](C)O3)cc1	none (no result: SMARCA2 act, Vif imaging, NadD block, NR3A LBD binder, SKN-1 block)
Cc1cc(NC(=O)c2ccc(Cl)cc2)no1	none
NS(=O)(=O)c1cc(C(=O)OC2CCOC2=O)ccc1Cl (stereo not given)	none
COc1ccc(NC(=O)/C=C/c2ccccc2)cn1	esBAF inh 42.2
Cc1ccccc1NC(=O)Cc1nc(COC(=O)c2cccc(O)c2)cs1	SKN-1 block 41.8
O=C(Nc1ccc2c(c1)CCC2)Nc1ccccc1Cl	esBAF inh 79, NR3A LBD binder 10
NC(=O)C1CC(=O)N(c2ccc(OCc3ccc(Cl)c(Cl)c3)cc2)C1 (stereo not given)	esBAF inh 50.8 (no result: Vif imaging, NR3A LBD binder)
CC(C)c1c(C(=O)N/N=C/c2ccc(OCc3ccc(F)cc3)cc2)nnn1-c1nonc1N	NR3A LBD binder 29
Cc1ccc(N=c2c([N+](=O)[O-])nn(-c3ccccc3)n2O)c(C)c1	esBAF inh 67
CN(C[C@H]1[C@H](c2ccccc2)[C@@H](CO)N1CC1CC1)C(=O)c1ccccc1	none (no result: SMARCA2 act, Vif imaging, NadD block, NR3A LBD binder, SKN-1 block)
O=C(N/N=C/c1ccc(Cl)cc1)c1cc2c(s1)-c1ccccc1CC2	NR3A LBD binder 12 (no result: esBAF inh)
Cc1noc(C)c1S(=O)(=O)N(C)C[C@@H]1Oc2c(NC(=O)C3CC3)cccc2C(=O)N([C@@H](C)CO)C[C@@H]1C	none (no result: SMARCA2 act, Vif imaging, NadD block, NR3A LBD binder, SKN-1 block)

Source: PubChem BioAssay
